This is part of a sample that, as a whole, favours compounds with a hit. Of some 83,000 tested, about 20% had one in any assay.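 48-hour exposure, single concentration, 96-well plates; percent growth endpoint where 0 means no net growth. Active: below 10.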 A number with no mark means an inactive call. Active and inactive are the calls of the source.
The compounds below were run on NCI-H522 lung (assay: NCI-60 one-dose screen, 48 h (100 = growth as untreated, 0 = no growth, -100 = all killed)). Conditions: 10 µM.

SMILES | growth
CN(C)c1nc2c([nH]1)c(=O)n(C)c(=O)n2C | 73.1%
NC(=S)N/N=C/c1ccc(N)cc1 | 92.3%
N#Cc1ccc(OC(=O)Nc2ccc(Cl)c(Cl)c2)cc1 | 24.5%
CCOC(=O)CSc1c([N+](=O)[O-])ncn1C | 99.9%
Cc1cc(=O)n(-c2ccc(F)cc2)[nH]1 | 97.6%
c1ccc2c(c1)Sc1ccccc1S2 | 98.6%
Nc1ncnc2c1nc(N)n2C1OC(CO)C(O)C1O (stereo unspecified) | -63.3% (active)
C=CCOC(=O)C(=O)OCC=C | 96.6%
O=[N+]([O-])c1cccc2nsnc12 | 103%
CCOC(=O)c1cc2cccc(OC)c2oc1=O | 83.5%
CSC(=N\N=C\c1ccc(N(C)C)cc1)/N=C/N(C)C | 107%
CCC(C)(O)c1ccc(C)cc1 (stereo unspecified) | 109%
O=C1C=CC(=O)N1c1ccc(I)cc1Cl | -29.7% (active)
O=C(O)CCC(NC(=O)OCc1ccccc1)C(=O)O (stereo unspecified) | 99.6%
CC12CC3CC1C(C(=O)O2)C3C(=O)O (stereo unspecified) | 96%
CCc1nc(N)nc(N)c1-c1ccc(Cl)cc1 | 83%
Cc1cc(OCCO)cc(C)c1Cl | 114%
Cc1nc2ccccc2c2nnc(SCC(=O)N(Cc3ccccc3)c3ccccc3)n12 | 70.9%
COc1cccc(/C=N/NC(=S)NC2CC3CCC2C3)c1O (stereo unspecified) | 64.7%
CC(C)(O)C#CC#CC(C)(C)O | 82.5%
C[N+](C)=c1ccc2nc3c(cc(Nc4ccccc4)c4ccccc43)oc-2c1 | 42.3%

— PubChem BioAssay (NCI)
